# Laboratory results taken from the supplement of paper PMC6555819.
# Key:
# Assay in all cases: PBM binding z-score (relative to random genomic background probes); higher = stronger binding; sequences stand for … in GC…GCGATTGACAGCGTAGAATGAAGG
# [1] = tested on: RARg:RXRa (NR concentration 270 nM, RXRa partner concentration 90 nM)
# Summary of the method: (§1)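 Probes were double-stranded and carried 34-nt variable regions with direct-repeat seeds, single-nucleotide variants, half-site ablations and random human genomic background sequences, printed on custom Agilent 4×180K protein-binding microarrays. Arrays were incubated 1 h with ligand-free nuclear receptor dimers in PBS pH 7.4, 2% milk, 0.02% Triton X-100, 1 mM DTT, 0.2 mg/mL BSA and 0.4 mg/ml salmon testes DNA. Antibodies against each partner (one per run) detected binding, and scanned fluorescence was regression-normalized. Binding z-scores use the random background probes as reference.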
# [2] = tested on: RARg homodimer (NR concentration 270 nM)
# Summary of the method: as §1
# [3] = tested on: RXRa DBDmut IVT, anti-RXR (DBD mutation: RXRa K156A/R161A, NR concentration 90 nM)
# Summary of the method: as §1
# [4] = tested on: RXRa homodimer (NR concentration 180 nM)
# Summary of the method: as §1
# [5] = tested on: THRa:RXRa (NR concentration 90 nM, RXRa partner concentration 90 nM)
# Summary of the method: as §1
# [6] = tested on: THRa homodimer (NR concentration 90 nM)
# Summary of the method: as §1
# [7] = tested on: VDR homodimer (NR concentration 270 nM)
# Summary of the method: as §1
Sequence,PBM binding z-score [1],PBM binding z-score [2],PBM binding z-score [3],PBM binding z-score [4],PBM binding z-score [5],PBM binding z-score [6],PBM binding z-score [7]
CGTCTAAGGTCATAGGAGGTCAGTGAAGACAGAT,7.35,7.8,4.42,7.22,5.51,4.81,4.89
TCGTGTAGGTTACGGGGGCATTCAGGGATGAAGA,4.09,3.31,2.75,3.35,4.09,2.66,3.98
CGTCAAAGTCCAAGGTAACGTAACAGAAAGCAGC,0.398,1.1,1.15,-0.0038,1.31,0.878,0.231
TATAAAGGGTCAAAGGCCAGAGTACGAATGTCGA,6.39,6.63,3.06,7.08,3.11,-0.348,2.46
CCTACTGGTCCAAGGTCATTGATCAGTCAAAGCA,3.84,3.4,2,3.96,3.59,3.48,3.1
AGAATGAGGTCAAGATCAGGGAAACAGAATACAT,6.53,6.24,4.15,6.66,4.29,2.98,3.31
TCTTGTAGATCAACAGGAGGTTAATAAAGATCGA,0.776,0.301,0.161,1.03,0.904,-0.0853,-0.179
AGAATGAGATTACCAAAGATCAGGGAAACGCTTG,0.145,0.36,-0.574,0.178,-0.261,-0.869,-0.177
TCTCGGAGGACACCAAAGGTCAGAGCTCGACATC,4.82,5.32,0.814,4.15,3.65,1.2,1.11
CGTCCAAGGTCATTGGAGGTCAGTGAAGACAGAT,7.03,7.55,4.46,6.96,5.19,3.37,5.22
ATATGTAGGTTAGGGTCAGTCAGAAAGTAGGGAA,3.08,3.14,1.04,3.37,3.32,2.69,1.79
CAAACTAGGTCACAGTGGTCAAAGTCCGTGCGTA,4.19,5.18,1.51,3.32,3.17,1.43,1.23
ATATGTAGGTTGGGGTCATTCAGAAAGTAGGGAA,5.15,3.36,3.69,7,4.34,3.84,6.23
CGAACTAGGTCTAAGGACAGTGAAAGGCGACGTA,-0.0449,0.382,0.0916,0.0481,2.65,1.96,-0.112
AACGAAAGGTCGAAGGTGAGTATACCCACCCGAA,4.5,3.96,1.05,5.29,2.16,-0.462,0.527
AGAATGAGGTTACCAAAGTTCAGGGAAACGCTTG,4.44,3.52,1.62,4.3,4.02,0.878,2.32
ATATGTAGGTTAGCTGGGGTCATTCACACTAGGC,4.14,3.12,1.95,5.25,5.01,3.56,5.37
TAGCCTAAGTCATGCGGGCCAGTATAGTGTCGGC,-0.283,-0.412,-0.949,-0.136,-0.34,-0.848,-1.04
TCTCGGAGGACACAAAGGTCAGAGCTTTCCAGAG,4.8,5.32,0.957,4.32,3.45,0.913,2.06
CCGACTGGGGCAAGGTCACCATAACGCACAGCCA,4.32,4.45,0.549,4.37,3.66,2.7,2.02

Sequence,PBM binding z-score [1],PBM binding z-score [2],PBM binding z-score [3],PBM binding z-score [4],PBM binding z-score [5],PBM binding z-score [6],PBM binding z-score [7]
CGAACTAGGTCACCCAGGACAGTGAATACATTGA,4.24,5.04,2.03,3.13,3.66,2.18,1.89
CCTACTGGGCCACGAAAGGCCATTGATTCAGTGA,0.332,0.725,-0.292,-0.0677,1.15,-0.457,-0.271
CGTCCAAGGTCTAGGTCAGTGAAAGAGACTCGAA,1.6,2.4,0.323,0.486,1.86,0.936,0.00097
AATACAAGGTCATCGTAGGCCAGAGTACGCACAG,6.21,6.23,3.94,6.37,4.47,2.74,4.03
CGAACTAGGTCGCCAGGACAGTGAAGAGGTTGGA,0.757,1.27,0.47,0.761,1.68,0.578,-0.15
GGAACGAGGTCATTCGAGTTGATAGCATGGCGAT,6.09,6.21,4.87,7.11,4.76,2.26,6.31
TAGCCTAGGGCATTCAGGGGCCAGTATAGAAAGC,1.99,1.1,-0.766,0.0553,1.2,-0.586,-0.169
AGAATGAGGTCATACGTAGATCAGGGAAGAAAGT,6.31,5.97,4.7,6.67,4.18,3.25,4.56
ATCGAAAGGTCCAAGGTGAGTATACCCACCCGAA,0.919,1.08,0.0908,0.853,1.35,0.653,0.214
CCTAGTTGTTCAGGAGGTCACACACCGGATATGA,4.48,4.35,1.15,4.73,3.62,2.81,3.5
TCTTGTAGATCAATAGAAGTTAAGAAAGTGCGCT,0.119,0.155,1.24,0.537,0.00398,-0.786,0.102
CGAACAAGGTCACCAGGACAGTGAAGAGGTTGGA,6.81,6.95,3.8,7.03,4.15,3.1,2.83
TCTGCTAGGTCAACGTTGGTCAGCTAATCTGCTA,3.78,4.83,1.06,2.32,3.21,0.755,-0.37
TACCCTAGGTCATTCAGGGGCCAGTATAGAAAGC,6.19,5.02,1.56,3.18,3.65,1.29,1.84
CCGAATAGGTTACGAGGGGGCATTCAGTGCGAAT,3.99,2.87,1.75,3.03,4.03,0.692,3.51
TCTGCTAGGTCAACGATGGTCAGTTAATCTGCTA,4.12,4.95,0.834,2.5,2.93,0.73,-0.183
CGAACGAGGTCATGAGTTGATAGCAAATGCCGAT,6.18,6.02,4.6,6.87,4.26,3.07,4.41
CCTAGCAGGCCAATCTAGGTCACTCAAGGCTTGA,1.5,1.85,0.439,0.64,4.18,1.57,0.1
ATCGAAAGGTCGACCAGGTGAGTATACACCGTTT,4.38,4.1,1.3,4.37,3.34,0.391,1.22
CCTTACGGGTTACTCCAGGTTATAGCATCGGAGT,0.987,0.779,-0.0626,1.26,4.49,0.236,0.487

Sequence,PBM binding z-score [1],PBM binding z-score [2],PBM binding z-score [3],PBM binding z-score [4],PBM binding z-score [5],PBM binding z-score [6],PBM binding z-score [7]
TTGCCAAGGTGAAAGGTCGTTGATGCACGCCTTG,4.33,2.25,0.468,5.91,3.3,0.784,1.34
CGTTCAAGGTCAAAGGTCAGTGAAGAGATGACGG,8.78,8.73,4.53,10.3,5.04,3.34,3.81
ATATGTAGGTTACATCCGGGTCATCCAGGCTATG,3.98,2.1,0.681,2.89,3.89,2.64,2.44
CCTACTGGGCCGTTCAGAGGTCATTGATCATATG,3.7,2.47,0.516,3.46,2.86,1.42,2.97
CGTCCAAGGTCAATGCTAGATCAGTGAAAGCATT,5.61,5.86,3.56,4.83,3.51,1.97,2.34
CCGAGGAGGTTACGAGGGGGCATTCAGTGCGAAT,4.21,3.17,2.24,3.28,4.49,0.537,3.87
CGTCCAAGGTTAAGGTCAGTGAAAGAGACTCGAA,4.2,4.7,1.71,3.45,3.83,3.83,1.79
GCTTACGGGTCCAAGGTTATAGCATGAATAGAAT,0.631,0.599,2.18,0.914,1.34,0.551,1.97
AGTCAAAGTGCATCTAGGTAACGTAAGATATGCT,1.07,1.23,1.55,0.663,1.31,-0.154,0.36
AAAACAGGGTCATCGTAGGCCAGAGTACGCACAG,6,5.11,3.74,7.23,4.81,1.58,4.06
AGTCAAAGTTCATCTAGGTCACGTAAGATATGCT,6.63,7.35,4.81,5.75,4.62,2.83,7.84
CGTCCAAGGTCGAAGGTCAGTGAAGAGATGACGG,4.83,4.64,1.82,6.09,3.04,0.66,1.14
TGTCAATGTTCAAAGGTAACGTAAGTATCCACAC,0.811,0.759,-0.404,0.776,1.24,-0.064,-0.453
CTATGTAGGTCAAGGGGGTCATTCAGTTTGAAAG,7.26,6.93,3.29,7.64,4.27,2.15,7.37
AGTCAAACTTCAGGACGAGGTAACGTAAAGCACG,0.505,0.586,-0.343,0.511,2.44,1.77,-0.0917
ACTCGGTGGACAAAGGTCAGAGCTACGCCAGTGA,4.58,4.49,0.0487,4.44,2.45,-0.204,0.332
TGTATGAGGTTAAAGATCAGGGAACGTGGCGTCG,2.79,1.99,1.22,4.35,2.84,1.01,1.19
CCTTACGGGTCCCTCCAGGTTATAGCATCGGAGT,0.0762,0.0141,-1.22,0.2,3.05,0.1,0.267
